Structures can show the parent of a compound that is named as a salt.
How the values were obtained:
U-2932 [1] = assay: growth inhibition by drug alone (1 - RLU/untreated control) (fraction); higher = stronger inhibition; conditions: 177Lu-lilotomab satetraxetan 0 ug/ml
Summary of the method: (§1)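 Plates pre-printed with the Selleck Cambridge Cancer Compound library at 10/100 nM (RIVA) or 10/1,000 nM (U-2932) received 3,000 cells/well. These cells had been washed after 18 h untreated or with a radiolabelled anti-CD37 antibody conjugate (~600 MBq/mg; 0.5 µg/ml RIVA, 1 µg/ml U-2932). Growth inhibition was obtained from RealTime-Glo luminescence in relation to untreated no-drug wells. Each daily read from day 3, taken after 1 h at 37°C, was converted as 1 − RLU/mean of 48 such wells per plate.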

RIVA [2] = assay: as above; conditions: 177Lu-lilotomab satetraxetan 0 ug/ml
Summary of the method: as §1

U-2932 [3] = assay: growth inhibition by drug plus 177Lu-lilotomab satetraxetan (1 - RLU/untreated control) (fraction); higher = stronger inhibition; conditions: 177Lu-lilotomab satetraxetan 1 ug/ml
Summary of the method: as §1

RIVA [4] = assay: as above; conditions: 177Lu-lilotomab satetraxetan 0.5 ug/ml
Summary of the method: as §1

Structure (SMILES)	growth inhibition by drug alone (U-2932 [1]; 10 nM, time (day): 3)	growth inhibition by drug alone (U-2932 [1]; 10 nM, time (day): 4)	growth inhibition by drug alone (U-2932 [1]; 10 nM, time (day): 5)	growth inhibition by drug alone (U-2932 [1]; 10 nM, time (day): 6)	growth inhibition by drug alone (U-2932 [1]; 1000 nM, time (day): 3)	growth inhibition by drug alone (U-2932 [1]; 1000 nM, time (day): 4)	growth inhibition by drug alone (U-2932 [1]; 1000 nM, time (day): 5)	growth inhibition by drug alone (U-2932 [1]; 1000 nM, time (day): 6)	growth inhibition by drug alone (RIVA [2]; 10 nM, time (day): 3)	growth inhibition by drug alone (RIVA [2]; 10 nM, time (day): 4)	growth inhibition by drug alone (RIVA [2]; 10 nM, time (day): 5)	growth inhibition by drug alone (RIVA [2]; 10 nM, time (day): 6)	growth inhibition by drug alone (RIVA [2]; 100 nM, time (day): 3)	growth inhibition by drug alone (RIVA [2]; 100 nM, time (day): 4)	growth inhibition by drug alone (RIVA [2]; 100 nM, time (day): 5)	growth inhibition by drug alone (RIVA [2]; 100 nM, time (day): 6)	growth inhibition by drug plus 177Lu-lilotomab satetraxetan (U-2932 [3]; 10 nM, time (day): 3)	growth inhibition by drug plus 177Lu-lilotomab satetraxetan (U-2932 [3]; 10 nM, time (day): 4)	growth inhibition by drug plus 177Lu-lilotomab satetraxetan (U-2932 [3]; 10 nM, time (day): 5)	growth inhibition by drug plus 177Lu-lilotomab satetraxetan (U-2932 [3]; 10 nM, time (day): 6)	growth inhibition by drug plus 177Lu-lilotomab satetraxetan (U-2932 [3]; 1000 nM, time (day): 3)	growth inhibition by drug plus 177Lu-lilotomab satetraxetan (U-2932 [3]; 1000 nM, time (day): 4)	growth inhibition by drug plus 177Lu-lilotomab satetraxetan (U-2932 [3]; 1000 nM, time (day): 5)	growth inhibition by drug plus 177Lu-lilotomab satetraxetan (U-2932 [3]; 1000 nM, time (day): 6)	growth inhibition by drug plus 177Lu-lilotomab satetraxetan (RIVA [4]; 10 nM, time (day): 3)	growth inhibition by drug plus 177Lu-lilotomab satetraxetan (RIVA [4]; 10 nM, time (day): 4)	growth inhibition by drug plus 177Lu-lilotomab satetraxetan (RIVA [4]; 10 nM, time (day): 5)	growth inhibition by drug plus 177Lu-lilotomab satetraxetan (RIVA [4]; 10 nM, time (day): 6)	growth inhibition by drug plus 177Lu-lilotomab satetraxetan (RIVA [4]; 100 nM, time (day): 3)	growth inhibition by drug plus 177Lu-lilotomab satetraxetan (RIVA [4]; 100 nM, time (day): 4)	growth inhibition by drug plus 177Lu-lilotomab satetraxetan (RIVA [4]; 100 nM, time (day): 5)	growth inhibition by drug plus 177Lu-lilotomab satetraxetan (RIVA [4]; 100 nM, time (day): 6)
CC1(COc2ccc3c(c2)ncn3-c2ccc3cccc(N4CCC(N)CC4)c3n2)COC1	0.0766	0.0633	0.00938	-0.0623	0.0371	0.0705	-0.00181	0.0785	0.0318	-0.0103	-0.0736	-0.123	-0.25	-0.202	-0.209	-0.254	0.0763	0.118	0.168	0.194	0.257	0.342	0.386	0.516	0.618	0.628	0.633	0.631	0.449	0.485	0.466	0.463
Cc1ccnc(NS(=O)(=O)c2ccc(NC(=O)Nc3ccc(S(=O)(=O)Nc4nccc(C)n4)cc3)cc2)n1	0.175	0.112	-0.00245	-0.0763	0.114	0.089	-0.0667	-0.0262	0.0129	0.0204	-0.0366	-0.304	-0.284	-0.137	-0.166	-0.281	0.0395	0.0885	0.162	0.182	0.099	0.13	0.195	0.303	0.581	0.617	0.633	0.636	0.492	0.533	0.541	0.545
C[N+](C)([O-])CCNc1ccc(NCC[N+](C)(C)[O-])c2c1C(=O)c1c(O)ccc(O)c1C2=O [Banoxantrone dihydrochloride]	-0.0281	-0.0255	-0.149	-0.168	-0.0598	-0.0493	-0.082	-0.106	-0.171	-0.248	-0.397	-0.545	-0.338	-0.41	-0.557	-0.705	-0.00903	0.0168	0.0134	-0.00428	0.0744	0.142	0.219	0.381	0.391	0.472	0.484	0.498	0.446	0.551	0.571	0.588
CN1CCC(CNc2ccc3ncc(-c4cccc(OC(F)(F)F)c4)n3n2)CC1 [SGI-1776 free base]	0.04	0.0462	-0.0159	-0.415	0.131	0.115	0.0463	-0.00407	-0.104	-0.155	-0.336	-0.875	-0.453	-0.367	-0.351	-0.438	-0.0394	0.0134	0.0445	0.0394	0.154	0.125	0.168	0.265	0.428	0.539	0.541	0.561	0.302	0.441	0.445	0.462
CN(C)CCOc1ccc(/C(=C(/CCCl)c2ccccc2)c2ccccc2)cc1 [Toremifene Citrate (Fareston, Acapodene)]	0.147	0.112	-0.00292	-0.0137	0.104	0.101	-0.00882	0.0143	0.218	0.188	0.166	-0.0195	0.0631	0.0479	0.00246	-0.0264	0.111	0.144	0.204	0.262	0.0949	0.116	0.163	0.312	0.724	0.722	0.729	0.733	0.696	0.711	0.713	0.72
O=C(c1cc(Cc2n[nH]c(=O)c3ccccc23)ccc1F)N1CCN(C(=O)C2CC2)CC1 [Olaparib (AZD2281)]	0.0127	-0.023	-0.0205	0.0558	-0.0113	0.025	0.0248	0.0776	-0.144	-0.15	-0.137	-0.143	-0.228	-0.239	-0.25	-0.231	-0.0255	0.035	0.0896	0.188	0.0503	0.108	0.156	0.315	0.539	0.593	0.618	0.613	0.39	0.482	0.505	0.533
CN1CC[C@H](c2c(O)cc(O)c3c(=O)cc(-c4ccccc4Cl)oc23)[C@H](O)C1 [Flavopiridol hydrochloride]	-0.0754	-0.0311	-0.0181	0.00401	0.957	0.967	0.974	0.979	-0.111	-0.116	-0.189	-0.255	0.504	0.533	0.499	0.385	-0.0108	0.0505	0.0958	0.189	0.965	0.972	0.978	0.983	0.521	0.567	0.566	0.567	0.615	0.69	0.704	0.72
COc1ccccc1OCC(O)CN1CCN(CC(=O)Nc2c(C)cccc2C)CC1 (stereo not drawn) [Ranolazine (Ranexa)]	0.0363	0.0222	-0.0749	-0.119	-0.0415	-0.0106	-0.0786	-0.23	0.0348	-0.0338	-0.102	-0.328	-0.11	-0.146	-0.161	-0.223	-0.0197	0.00637	0.00274	0.118	-0.0847	8.82e-05	-0.0142	-0.000571	0.412	0.527	0.544	0.551	0.294	0.438	0.446	0.418
Cc1ccc(-c2cc(C(F)(F)F)nn2-c2ccc(S(N)(=O)=O)cc2)cc1 [Celecoxib]	-0.0761	-0.0572	-0.00842	0.0336	-0.0323	-0.0104	-0.0383	-0.0538	-0.101	-0.129	-0.153	-0.237	-0.0795	-0.119	-0.157	-0.232	-0.0503	-0.0256	0.0111	0.161	-0.109	-0.0274	0.00456	0.0432	0.337	0.477	0.505	0.512	0.373	0.448	0.453	0.425
COC(=O)c1ccc2c(C(=Nc3ccc(N(C)C(=O)CN4CCN(C)CC4)cc3)c3ccccc3)c(O)[nH]c2c1 [BIBF1120 (Vargatef)]	-0.0536	-0.0365	-0.0213	0.0413	-0.121	-0.0853	-0.113	-0.173	-0.119	-0.148	-0.188	-0.27	-0.285	-0.322	-0.347	-0.414	-0.06	-0.0397	-0.00235	0.146	-0.172	-0.0703	-0.0418	-0.00489	0.292	0.437	0.461	0.479	0.251	0.362	0.366	0.375
CC(C)C[C@@H](C(=O)N[C@H](C(=O)OC1CCCC1)c1ccccc1)[C@H](O)C(=O)NO [Tosedostat (CHR2797)]	0.0666	0.0228	-0.0512	-0.123	-0.142	-0.112	-0.102	-0.0781	0.0304	0.0133	0.000967	-0.0544	-0.208	-0.212	-0.221	-0.3	0.00927	0.0682	0.108	0.162	-0.0889	-0.0223	0.0204	0.176	0.571	0.596	0.613	0.62	0.559	0.591	0.602	0.604
COc1cc2nccc(Oc3ccc(NC(=O)C4(C(=O)Nc5ccc(F)cc5)CC4)cc3)c2cc1OC [XL-184 free base (Cabozantinib)]	0.15	0.0841	-0.102	-0.0896	0.0853	0.105	0.037	-0.036	0.0104	0.0385	-0.0535	-0.315	-0.233	-0.0966	-0.104	-0.224	0.0398	0.083	0.153	0.164	0.112	0.177	0.224	0.337	0.545	0.613	0.621	0.628	0.445	0.52	0.529	0.532
O=C(CCc1ccc(O)cc1)c1c(O)cc(O)cc1O [Phloretin (Dihydronaringenin)]	0.0643	0.0536	-0.0351	-0.0447	-0.0185	0.0218	-0.0851	-0.198	-0.0549	-0.06	-0.168	-0.56	-0.0989	-0.0769	-0.0878	-0.189	0.0204	0.0299	0.064	0.0928	-0.0932	0.0213	-0.0168	0.0656	0.412	0.555	0.573	0.596	0.427	0.522	0.532	0.521
CC(=O)O[C@@]12CO[C@@H]1C[C@H](O)[C@@]1(C)C(=O)[C@H](O)C3=C(C)[C@@H](OC(=O)[C@H](O)[C@@H](NC(=O)OC(C)(C)C)c4ccccc4)C[C@@](O)([C@@H](OC(=O)c4ccccc4)[C@H]21)C3(C)C [Docetaxel (Taxotere)]	0.953	0.965	0.974	0.978	0.964	0.972	0.977	0.98	0.953	0.967	0.973	0.973	0.949	0.964	0.969	0.971	0.96	0.971	0.977	0.983	0.966	0.977	0.982	0.985	0.968	0.982	0.985	0.988	0.967	0.979	0.985	0.987
